Reference: PubChem BioAssay (NCI)
The panel holds about 83,000 compounds, 20% with a hit somewhere; the sample as a whole holds those more often.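 Activity criterion: percent growth below 10, measured after cells in 96-well plates were exposed to a single compound concentration for 48 hours.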 Unmarked numbers belong to inactive results. Active and inactive are the calls of the source.

What follows are compounds tested on MDA-MB-468 breast (assay: NCI-60 one-dose screen, 48 h (100 = growth as untreated, 0 = no growth, -100 = all killed)). Details: 10 µM unless noted.

Compound	growth
COc1cc(-c2nn3c(/C=C4/C(=O)Nc5ccccc54)c(-c4ccc(C)cc4)nc3s2)cc(OC)c1OC	41%
CCN(CC)c1ccc(/C=N/NC(=O)c2ccc(NS(C)(=O)=O)cc2)c(O)c1	-10.8% (active)
COc1cccc(-c2nn(-c3ccccc3)cc2-c2ccnc(NCCCNS(=O)(=O)c3cccc(F)c3)c2)c1	-10.1% (active)
Cc1ccc2oc(=O)cc(-c3sc(N4CCCCC4)nc3-c3ccccc3)c2c1	102%
CCN1CCN(c2nc3ccccc3c3c(=O)c4cc(F)ccc4sc23)CC1	70.9%
COc1ccc(CN2C(=O)/C(=C\C(=O)c3ccc(OCCN4CCCC4)cc3)c3ccccc32)cc1	49.3%
C=CCOC(=O)C1=C(C)N(CC)C(=O)NC1c1c(Cl)n(C)c2ccccc12 (stereo not given)	107%
N#C/C(=C\c1ccc(C#N)cc1)C(=O)c1ccccc1	95.7%
Cc1cc(Nc2nc(-c3cccnc3)nc3ccccc23)n[nH]1	26.8%
Cc1cc(N2CCCC2)nc(NCc2cc(Nc3ccnc4cc(Cl)ccc34)ccc2F)n1	-58.7% (active)
C=Cc1cnc(Nc2ccc(OC)cc2)nc1NCCCNC(=O)C1CCC1	46.4%
CCOC(=O)CSc1nc2ccccc2c(=O)n1Cc1ccc(S(N)(=O)=O)cc1	105%
C=C1C(=O)O[C@H]2[C@H]1CC/C(COC(=O)NCCc1c[nH]c3ccc(Cl)cc13)=C\CC[C@@]1(C)O[C@@H]21	-59% (active)
COc1cnc2c(c1)C(=O)c1c-2n(CCCN2CCNCC2)c(=O)c2cc(F)ccc12	-27.9% (active)
C/C(=C(/c1ccc(Cl)cc1)c1ccc(OCCN)cc1)c1ccc(C)cc1	108%
CC1(C(=O)O)NC(C(=O)O)Cc2c1[nH]c1ccccc21 (stereo not given)	113%
CCc1ccc(C(c2ccc(CC)cc2)C(Cl)(Cl)CCl)cc1	95.8%
Cc1ccc(S(=O)(=O)N2C/C(=C\c3cc(F)cc(F)c3)C(=O)/C(=C/c3cc(F)cc(F)c3)C2)cc1	-43.3% (active)
COc1cccc(/C=N/N=C(N)N)c1	90%
O=C(Nc1ccncc1)C(=O)c1cn(S(=O)(=O)c2ccc(Cl)cc2)c2ccccc12	19.7%

Compound	growth
Brc1ccc(Cn2nnnc2-c2ccn(-c3ccccc3)n2)cc1	71.5%
O=C(N=c1n(-c2ccccc2)nc2n1CCN2C1=NCCN1)c1ccc(Cl)cc1	50.3%
S=C1SCN(CCc2ccccc2)CN1CCc1ccccc1	9.02% (active)
CC(=O)C1=C(C)NC(NN)=NC1c1cccc(Cl)c1 (stereo not given)	105%
CCCCCCCCCCCCSC(=N)N	-58.5% (active)
COC(=O)c1c(C)nc(C)c2c1C(=O)C(Br)=C(NCCCCO)C2=O	29.5%
COc1cc(NC(C)CCCN)c2ncccc2c1Sc1ccc(Cl)cc1 (stereo not given)	-2.79% (active)
CCN1CCN(c2nc(C)cc(NCc3cc(Nc4ccnc5cc(Cl)ccc45)ccc3F)n2)CC1	-23.1% (active)
c1ccc(-c2nc3sc(C(c4ccccc4)c4ccccc4)nn3c2-c2ccccc2)cc1	96.1%
CN1C2CCC1/C(=C\c1ccc(F)cc1)C(=O)/C2=C/c1ccc(F)cc1	28.8%
N#Cc1c2cccnc2c2nnc3cc(Cl)c(Cl)cc3n12	-56% (active)
O=C(Cc1ccc(/C=C/C(=O)c2ncc[nH]2)cc1)Nc1ccc(Br)cc1	19.6%
N#C/C(=C\c1ccc2c(c1)OCO2)c1ccccc1	24.8%
CCOc1cccc(/C=N/NC(=O)c2ccccc2Nc2ccnc(C(F)(F)F)c2)c1O	-23.6% (active)
CCC(CC)n1c(C)cc(=O)n1C(CC)CC	91.2%
CCCCn1c(=O)c(-c2cc(-c3ccc(Cl)cc3)nc(-c3ccc(Cl)cc3)c2)cc2cc(C)ccc21	102%
O=C(N/N=C\c1cccc([N+](=O)[O-])c1)N/N=C/c1cccc([N+](=O)[O-])c1	82%
Cc1ccc(-c2nc3c(N=Nc4ccc(S(N)(=O)=O)cc4)c(N)nn3c(N)c2C#N)cc1	5.87% (active)
Clc1ccc2c(c1)nnn1c3ncccc3c(Br)c21	76.1%
FC(F)(F)c1cc(NC2=NCCN=C(Nc3cc(C(F)(F)F)cc(C(F)(F)F)c3)SS2)cc(C(F)(F)F)c1	23.6%
